Results taken from the supplement of paper PMC10515830.
Counter-ions that a name gives are not always drawn.

Assays:
Conditions in all cases: 10 µM; exposure time 6 h
[1] = test system: Danio rerio larvae (5 dpf); experiment: difference in excitability vs DMSO (percentage points); higher = more excitable than DMSO
Method in brief: (§1)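 Wild-type 5 dpf zebrafish larvae in 96-well plates were given 100 µL egg water containing library compound at 10 µM final for 6 h. After 3 h of exposure, plates at 28.5 ℃ were photographed every 6 s during a 3-h programme of moving lines and 100 ms, 400Hz tones. Z-LaP Tracker (a DeepLabCut model) quantified each behaviour, averaged over 48 larvae per compound. Values are the compound mean minus the DMSO-vehicle control, in percentage points.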

[2] = test system: Danio rerio larvae (5 dpf); experiment: difference in startle response vs DMSO (percentage points); higher = stronger startle than DMSO
Method in brief: as §1

[3] = test system: Danio rerio larvae (5 dpf); experiment: difference in activity during first hour vs DMSO (percentage points); higher = more activity than DMSO
Method in brief: as §1

[4] = test system: Danio rerio larvae (5 dpf); experiment: difference in habituation to acoustic stimuli vs DMSO (percentage points); higher = more habituation than DMSO
Method in brief: as §1

[5] = test system: Danio rerio larvae (5 dpf); experiment: difference in combined optomotor response to red, green and blue moving lines vs DMSO (percentage points); higher = stronger optomotor response than DMSO
Method in brief: as §1

SMILES	difference in excitability [1]	difference in startle response [2]	difference in activity during first hour [3]	difference in habituation to acoustic stimuli [4]	difference [5]
COc1cc(CNC(=O)CCCC/C=C/C(C)C)ccc1O [Capsaicin]	12.5	8.06	-6.37	-0.624	5.27
CCN(CC)C(=O)[C@@]1(c2ccccc2)C[C@H]1CN [Levomilnacipran (hydrochloride)]	9.82	0.949	-23	-1.84	-14.2
CCCN[C@H]1CCc2nc(N)sc2C1 [(S)-Pramipexole (hydrochloride)]	6.47	-2.57	-10.9	5.7	0.342
C[C@H](CS)C(=O)N1CCC[C@H]1C(=O)O [Captopril]	1.66	-4.09	-5.55	-3.07	1.64
CCN[C@H]1C[C@H](C)S(=O)(=O)c2sc(S(N)(=O)=O)cc21 [Dorzolamide (hydrochloride)]	-4.82	-3.95	4.07	2.29	3.26
N#Cc1ccc(C(c2ccc(C#N)cc2)n2cncn2)cc1 [Letrozole]	4.92	-5.86	-6.93	-3.28	0.376
COc1c(N2C[C@@H]3CCCN[C@@H]3C2)c(F)cc2c(=O)c(C(=O)O)cn(C3CC3)c12 [Moxifloxacin (hydrochloride)]	22.9	4.54	5.78	3.51	3.81
O=C(O)c1cc(-c2ccc(F)cc2F)ccc1O [Diflunisal]	1.22	5.89	15.2	-3.92	6.8
CC(=O)Nc1cccc(-n2c(=O)n(C3CC3)c(=O)c3c(Nc4ccc(I)cc4F)n(C)c(=O)c(C)c32)c1 [Trametinib]	9.81	0.301	6.06	2.09	6.51
NCC(=O)CCC(=O)O [5-Aminolevulinic Acid (hydrochloride)]	11.2	1.8	1.6	-2.9	2.93
CC(C)(C)c1nc(-c2cccc(NS(=O)(=O)c3c(F)cccc3F)c2F)c(-c2ccnc(N)n2)s1 [Dabrafenib]	1.22	0.607	3.67	-5.97	-1.51
Nc1ncnc2c1ncn2[C@@H]1O[C@H](CO)[C@@H](O)[C@H]1O [Adenosine]	1.75	6.58	10	-5.11	5.99
Cc1c2oc3c(C)ccc(C(=O)N[C@@H]4C(=O)N[C@H](C(C)C)C(=O)N5CCC[C@H]5C(=O)N(C)CC(=O)N(C)[C@@H](C(C)C)C(=O)O[C@@H]4C)c3nc-2c(C(=O)N[C@@H]2C(=O)N[C@H](C(C)C)C(=O)N3CCC[C@H]3C(=O)N(C)CC(=O)N(C)[C@@H](C(C)C)C(=O)O[C@@H]2C)c(N)c1=O [Actinomycin D]	5.1	-6.8	6.02	4.18	-0.162
CC(CN1c2ccccc2Sc2ccccc21)N(C)C (stereo not given) [Promethazine (hydrochloride)]	7.65	-2.21	16.6	-3.09	4.32
CN(C)c1ccc(O)c2c1C[C@H]1C[C@H]3[C@H](N(C)C)C(O)=C(C(N)=O)C(=O)[C@@]3(O)C(O)=C1C2=O [Minocycline (hydrochloride hydrate)]	3.95	-2.06	13.3	8.03	-2.24
Cn1c(=O)c2nc[nH]c2n(C)c1=O [Theophylline]	4.49	5.34	8.14	4.58	-0.54
CCOc1ccc2ccccc2c1C(=O)N[C@@H]1C(=O)N2[C@@H]1SC(C)(C)[C@@H]2C(=O)O [Nafcillin (sodium salt hydrate)]	3.99	-0.0381	19.4	-2.07	5.58
Nc1nc(=O)c2nc(CNc3ccc(C(=O)N[C@@H](CCC(=O)O)C(=O)O)cc3)cnc2[nH]1 [Folic Acid]	7.04	-0.204	15.5	2.6	6.5
C1N2CN3CN1CN(C2)C3 [Methenamine Hippurate]	0.76	5.89	-3.94	9.62	2.94
Nc1cccc2c1C(=O)N(C1CCC(=O)NC1=O)C2=O (stereo not given) [Pomalidomide]	0.1	2.2	0.787	2.64	1.26
CCC(C)(C)C(=O)O[C@H]1C[C@@H](C)C=C2C=C[C@H](C)[C@H](CC[C@@H]3C[C@@H](O)CC(=O)O3)[C@H]21 [Simvastatin]	6.26	-2.42	9.76	1.77	2.53
Nc1nc2c(c(=O)[nH]1)N(C=O)C(CNc1ccc(C(=O)NC(CCC(=O)O)C(=O)O)cc1)CN2 (racemic) [DL-Folinic Acid (calcium salt)]	-0.743	2.87	8.84	0.082	5.53
Cc1c(OCC(F)(F)F)ccnc1C[S+]([O-])c1nc2ccccc2[nH]1 (stereo not given) [Lansoprazole]	8.61	-2.87	1.57	-2.95	6.61
COc1ccc(CC(C)NCC(O)c2ccc(O)c(NC=O)c2)cc1 (stereo not given) [Formoterol (hemifumarate hydrate)]	9.74	-13.1	49.1	-7.8	1.18
CN(C)[C@@H]1C(O)=C(C(N)=O)C(=O)[C@@]2(O)C(O)=C3C(=O)c4c(O)cccc4[C@@](C)(O)[C@H]3C[C@@H]12 [Tetracycline (hydrochloride)]	5.28	1.04	2.06	-0.0493	-5.79

SMILES	difference in excitability [1]	difference in startle response [2]	difference in activity during first hour [3]	difference in habituation to acoustic stimuli [4]	difference [5]
C[C@H](Cn1cnc2c(N)ncnc21)OCP(=O)(O)O [Tenofovir]	-6.21	0.269	0.971	-2.1	5.37
Nc1cc(-c2ccncc2)c[nH]c1=O [Amrinone]	-0.366	5.87	-4.08	9.44	0.366
CC(=O)N1CCN(c2ccc(OCC3COC(Cn4ccnc4)(c4ccc(Cl)cc4Cl)O3)cc2)CC1 (stereo not given) [Ketoconazole]	8	3.5	-5.85	-0.327	5.96
CNCCC=C1c2ccccc2CCc2ccccc21 [Nortriptyline (hydrochloride)]	3.17	4.3	-17.9	-3.34	-2.39
CO/N=C(\C(=O)N[C@@H]1C(=O)N2C(C(=O)[O-])=C(C[N+]3(C)CCCC3)CS[C@H]12)c1csc(N)n1 [Cefepime (hydrochloride hydrate)]	1.19	-0.767	1.35	1.3	-1.46
NS(=O)(=O)c1cc2c(cc1C(F)(F)F)NCNS2(=O)=O [Hydroflumethiazide]	2.46	7.8	0.32	-1.14	-2.31
Cc1cccc(Nc2ccncc2S(=O)(=O)NC(=O)NC(C)C)c1 [Torasemide]	6.87	-10.7	6.15	-5.49	-5.29
COc1ccc2[nH]c([S+]([O-])Cc3ncc(C)c(OC)c3C)nc2c1 (stereo not given) [Omeprazole]	14.6	-0.657	-0.859	0.506	5.66
Cn1cnc2c(F)c(Nc3ccc(Br)cc3F)c(C(=O)NOCCO)cc21 [Binimetinib]	-0.212	-0.502	15.3	-0.78	7.07
CC(C)NCC(O)c1cc(O)cc(O)c1 (stereo not given) [Metaproterenol (hemisulfate)]	3.08	0.666	26.4	-8.48	1.44
O=C(CCCN1CC=C(n2c(=O)[nH]c3ccccc32)CC1)c1ccc(F)cc1 [Droperidol]	29	-1.85	12.3	-7.94	-0.322
NCCCC(O)(P(=O)(O)O)P(=O)(O)O [Alendronate (sodium hydrate)]	-4.92	0.325	-3.96	-4.98	5.9
CC[C@@H](CO)NCCN[C@@H](CC)CO [Ethambutol (hydrochloride)]	2.65	1.19	7	4.16	-3.67
COC(=O)N[C@H](C(=O)N1CCC[C@H]1c1ncc(-c2ccc(-c3ccc(-c4cnc([C@@H]5CCCN5C(=O)[C@@H](NC(=O)OC)C(C)C)[nH]4)cc3)cc2)[nH]1)C(C)C [Daclatasvir]	18.7	2.15	-4.26	0.308	-0.609
CN(CCOc1ccc(CC2SC(=O)NC2=O)cc1)c1ccccn1 (stereo not given) [Rosiglitazone (maleate)]	10.7	-3.19	10.3	-2.4	-0.752
CC(C)Cn1cnc2c(N)nc3ccccc3c21 [Imiquimod]	-4.08	8.27	-15	-2.3	-3.49
Nc1nc(=O)n([C@@H]2CS[C@H](CO)O2)cc1F [Emtricitabine]	1.12	-4.62	11.4	4.83	7.06
OC[C@H]1O[C@@H](n2cnc3c2N=CNC[C@H]3O)C[C@@H]1O [Pentostatin]	4.36	-6.74	2.27	0.584	3.35
O=c1[nH]cnc2c1ncn2[C@H]1CC[C@@H](CO)O1 [Didanosine]	1.69	-3.05	4.04	-1.02	4.2
CC(=O)N(CC(O)CO)c1c(I)c(C(=O)NCC(O)CO)c(I)c(C(=O)NCC(O)CO)c1I (stereo not given) [Iohexol]	1.55	0.754	5.28	-1.14	-0.849
NC(=O)N1c2ccccc2C=Cc2ccccc21 [Carbamazepine]	-5.41	5.12	-2.57	0.458	11.2
Cc1ncc([N+](=O)[O-])n1CC(C)O (stereo not given) [Secnidazole]	4.12	-1.25	19.9	-6.46	6.66
C#C[C@]1(O)CC[C@H]2[C@@H]3CCc4cc(OC)ccc4[C@H]3CC[C@@]21C [Mestranol]	23	-9.55	-22.7	1.6	-16.5
OCCN(CCO)c1nc(N2CCCCC2)c2nc(N(CCO)CCO)nc(N3CCCCC3)c2n1 [Dipyridamole]	1.25	3.31	10.2	-3.82	6.89
CCC1=C(C)CN(C(=O)NCCc2ccc(S(=O)(=O)NC(=O)N[C@H]3CC[C@H](C)CC3)cc2)C1=O [Glimepiride]	-3.07	2.59	2.62	3.43	-2.24
